Source: PubChem
ABCB6 inh 2: human ABCB6 transporter inhibition; Q9NP58; K562-ABCB6 porphyrin accumulation, flow cytometry, 1 h; stronger effect = lower value; fluorescence ratio to DMSO, % at 10 µM; actives 0.19% (n = 360,000); AID 602162;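 active = fluorescence ratio to DMSO below 75%, the collection mean minus 3 SD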;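 note: signal is porphyrin accumulated inside mitochondria; 100% equals median channel fluorescence of DMSO control wells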
Exocytosis inh: blocks lytic granule exocytosis | TALL-104 LAMP-1 surface exposure, flow cytometry; cells stimulated with thapsigargin and PMA | inhibition, % at 10 µM | actives 0.66% (n = 360,000) | AID 651702;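 active = inhibition above about 55%, limit read from the data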
Myeloid diff MLP: promotes myeloid progenitor differentiation. actives 1% (n = 360,000). calls only at 10 µM. ER-HoxA9 myeloid progenitors, lysozyme-GFP differentiation, flow cytometry;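 active = normalized GFP-positive differentiation at or above the plate's own cutoff, the solvent-only control mean plus 3 SD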;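 note: cells exposed to compound for four days before flow analysis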
Myeloid diff CP1: compounds promoting myeloid differentiation; shares compounds with Myeloid diff MLP; calls only; actives 2% (n = 2,300); ER-HoxA9 myeloid progenitors, GFP/Mac1 double-positive flow; AID 651706;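 active = share of green or green-and-red cells above 9 and 9% in run 1 or 4 and 3% in run 2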
GFP autofluor: compound fluorescence in myeloid differentiation counter-screen; actives 7.4% (n = 2,300); AID 651707; shares compounds with Myeloid diff MLP; fluorescence response, % (no concentration beside the values); ER-HoxA9 myeloid progenitors, no estrogen, GFP autofluorescence flow cytometry; vehicle wells 0%, positive control 100%;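 active = over 5% cells positive for green fluorescent reporter, or over 2% positive for both it and APC stain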;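 note: range taken on the double positive population between DMSO and positive control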
* hit, by the source's call; i = inactive; / = no result given; + = active, no number. Most compounds without a hit are left out; they make up all but 1.8% or so of the library.

SMILES	ABCB6 inh 2	Exocytosis inh	Myeloid diff MLP	Myeloid diff CP1	GFP autofluor
Cc1ccc2c(c1)-c1c(cnn1CC(=O)Nc1ccccc1N1CCN(C)CC1)CO2	98.0	4.2	i	i	0.0
Cc1nc(NC(=O)C2CC2)sc1C(=O)Nc1ccccc1	94.0	-2.1	i	/	/
Cc1ccc(/C=C/c2onc(C)c2S(=O)(=O)N2CCC(C(=O)N3CCCCC3)CC2)cc1	99.0	13.9	i	i	0.0
O=C(O)C(Cc1ccccc1)NS(=O)(=O)c1ccc(Cl)cc1 (stereo unspecified)	98.0	1.4	i	/	/
C=CCOc1ccc(C2C(C(=O)c3ccco3)=C(O)C(=O)N2Cc2cccnc2)cc1 (stereo unspecified)	97.0	2.1	i	i	12.7*
COc1ccc(C(=O)N/C(=C\c2cn(S(=O)(=O)N(C)C)c3ccccc23)C(=O)N2CCCC2)cc1	94.0	-2.0	i	/	/
COc1ccc(Cn2c(=O)c3[nH]cnc3n(-c3ccccc3C)c2=O)cc1	102.0	12.5	i	i	1.9
O=C(NC(=S)NCCN1CCOCC1)c1cccc(Cl)c1	88.0	5.2	i	i	0.0
Cc1onc(-c2c(Cl)cccc2Cl)c1NC(=O)NNc1ccccc1	102.0	-1.3	+	i	0.5
CC(C)CN1CCC(=O)N([C@H](CO)Cc2ccccc2)CC1	98.0	52.1	i	/	/
O=C(Nc1cccc(OC(F)(F)F)c1)C1Cc2c(-c3cccc(F)c3)ccnc2O1 (stereo unspecified)	95.0	3.7	i	/	/
Cc1ccc(Cl)cc1N1CCN(Cc2nc3c(c(=O)[nH]c(=O)n3C)n2CCc2ccccc2)CC1	104.0	3.6	i	i	0.4
Cc1ccccc1COc1cccn2c(N(C)C(=O)CCC3CCCC3)c(C)nc12	97.0	-6.0	i	/	/
O=C(NC1CCCc2ccccc21)c1ccccc1 (stereo unspecified)	98.0	-2.6	i	/	/
CCOC(=O)SC1=N/C(=C\c2ccc(N(C)C)cc2)C(=O)S1	108.0	-1.0	i	i	0.6
CCCN1CCN(C(=O)c2ccc3[nH]c(C)c(C)c3c2)CC1	96.0	3.3	i	/	/
COC(=O)c1cccc(NC(=O)/C=C/c2ccc([N+](=O)[O-])cc2)c1	98.0	-1.7	i	/	/
O=C(Nc1ccccc1F)c1ccc([N+](=O)[O-])s1	109.0	-2.3	+	i	0.4
C[C@@H]1CN([C@H](C)CO)S(=O)(=O)c2ccc(Br)cc2O[C@H]1CN(C)C(=O)Nc1cccc(F)c1	102.0	9.2	i	i	0.0
CCCCN1C(=O)C(CC(=O)NCCCN(C)C)CC(C(=O)N(C(C)C)C(C)C)=C1C (stereo unspecified)	105.0	-0.4	i	/	/
COCCN(C(=O)COC(=O)CCOc1cccc(C)c1)c1c(N)n(Cc2ccccc2)c(=O)[nH]c1=O	100.0	12.8	/	/	/
COC(=O)C(Cc1ccccc1)NC(=O)CC(C)CC(=O)Nc1ccc(C)cc1 (stereo unspecified)	101.0	-3.5	i	/	/
COc1ccc(Br)cc1CN(C)C(=O)C1=CC=CN2CCS(=O)(=O)N=C12	84.0	-2.5	i	i	0.0
CCN1C(=O)c2ccccc2S(=O)c2ccc(C(=O)NCCN(CC(C)C)CC(C)C)cc21 (stereo unspecified)	94.0	11.2	i	/	/
CN1CCN(c2ccc(-c3cc(NC=O)c4ncc(-c5ccc(F)c(Cl)c5)n4c3)cc2)CC1	130.0	12.4	+	i	0.8
SMILES	ABCB6 inh 2	Exocytosis inh	Myeloid diff MLP	Myeloid diff CP1	GFP autofluor
Cc1cc(N)nc(=O)n1C1CC(O)C(CO)O1 (stereo unspecified)	101.0	0.6	i	/	/
C=C1c2cccc(C(F)(F)F)c2O[C@H](C(=O)OCC)[C@H]1OC	107.0	-1.2	i	/	/
COc1ccc(CCN2CCCC(CN(C)C(=O)c3ccoc3)C2)cc1 (stereo unspecified)	101.0	-0.4	i	/	/
CC(OC(=O)c1ccc(NC(=O)CC#N)cc1)C(=O)NC(c1ccccc1)c1ccccc1 (stereo unspecified)	102.0	-0.3	i	i	0.8
Cc1cc(C)n(-c2nc(Nc3ccccc3)nc(-n3nc(C)cc3C)n2)n1	102.0	-1.9	i	/	/
Cc1nc2ccc(NC(=O)c3cccs3)cc2c(=O)n1Cc1ccc(Cl)cc1	93.0	22.7	+	i	0.0
CN(C)c1ccc(-c2cc(NC=O)c3ncc(-c4ccc(F)c(Cl)c4)n3c2)cc1	115.0	1.9	+	i	1.1
CCN(CC)Cc1c(O)ccc2occ(C(=O)c3ccc(OC)cc3)c12	96.0	8.5	i	/	/
C[C@@H]1CN([C@@H](C)CO)S(=O)(=O)c2ccc(Br)cc2O[C@H]1CN(C)C(=O)CN(C)C	98.0	3.7	+	i	0.0
Cc1ccc([C@H]2N[C@]3(CCCN(Cc4ccccc4)C3=O)[C@H]3C(=O)N(C)C(=O)[C@@H]23)cc1	98.0	0.5	i	/	/
CCCCc1cc(=O)oc2c(C)c(OCC(=O)NCC3CCC(C(=O)O)CC3)ccc12 (stereo unspecified)	94.0	-3.9	i	/	/
CC1(C(=O)Nc2ccc(F)cc2F)CCN1C(=O)CCC1CCCC1 (stereo unspecified)	96.0	5.1	i	/	/
CCc1ccc(/C=N/NC(=S)NCCc2ccccc2)cc1	98.0	-2.9	i	/	/
COc1ccc(C)cc1NC(=O)CNC(c1ccccc1)c1ccc(C)cc1 (stereo unspecified)	101.0	17.4	/	/	/
Cc1cc(C)c2nc(SCC(=O)Nc3ccccc3N3CCOCC3)c(C#N)cc2c1	100.0	1.3	+	i	0.0
Cc1nn(C)cc1C1C2=C(CC(C)(C)CC2=O)N(c2ccccc2)C2=C1C(=O)CC(C)(C)C2	106.0	6.0	i	/	/
NC(N)=NC(=O)c1nc(Cl)c(N)nc1N	105.0	-1.6	i	i	0.0
CC(=O)Oc1ccc(Cn2cnc3cc4ccccc4cc32)cc1	92.0	22.8	i	i	0.4
COc1ccccc1C(=O)NC(=O)CSc1nc(C)cs1	88.0	2.2	i	/	/
Cc1ccc2nc3c(cc2c1)CN(Cc1ccco1)C(=NCC1CCCO1)S3 (stereo unspecified)	91.0	-0.9	i	i	0.4
CCCCn1c(N)c(N(C(=O)CSc2nnnn2-c2ccccc2C)C2CCCC2)c(=O)[nH]c1=O	103.0	-4.3	i	/	/
C=CCOc1cccc(C2C(C(=O)c3ccco3)=C(O)C(=O)N2Cc2cccnc2)c1 (stereo unspecified)	111.0	-6.2	i	/	/
Cc1csc(=O)n1CC(=O)OCC(=O)NNC(=O)c1ccc([N+](=O)[O-])cc1	104.0	3.6	+	i	0.4
CC(C(=O)N(C)Cc1cccc(F)c1)N1CCN(S(=O)(=O)c2ccc3c(c2)OCCCO3)CC1 (stereo unspecified)	92.0	9.8	i	/	/
COc1ccccc1-c1nn(-c2ccccc2)cc1C(=O)N1CCN(C(=O)c2ccco2)CC1	101.0	2.9	i	i	0.4
C=C1CCN([C@@H](CC(C)C)C(=O)NCc2ccco2)S(=O)(=O)c2ccccc21	93.0	-11.8	i	/	/
COC(=O)c1c(NC(=O)C2(C)Cc3ccccc3C(=O)O2)sc2c1CCCC2 (stereo unspecified)	96.0	4.1	+	i	0.0
COc1ccc(N=c2ssnc2Cl)cc1	106.0	1.8	i	/	/
O=[N+]([O-])c1ccc(COc2ccc(-c3[nH]ncc3-c3ccccc3)c(O)c2)cc1	92.0	11.0	i	/	/
O=C(NCC1CCCO1)C(c1ccc(F)cc1)N(C(=O)Cn1nnc(-c2ccc(F)cc2)n1)c1cccc(O)c1 (stereo unspecified)	96.0	-2.5	i	i	0.0
